The text below walks through data of ChEMBL document CHEMBL2218924, “A broad activity screen in support of a chemogenomic map for kinase signalling research and drug discovery” (Biochem J, 2013).

The target of test [1] is T1, Mitogen-activated protein kinase kinase kinase 5 (Homo sapiens) (UniProt Q99683).
T1 sequence (whole entry): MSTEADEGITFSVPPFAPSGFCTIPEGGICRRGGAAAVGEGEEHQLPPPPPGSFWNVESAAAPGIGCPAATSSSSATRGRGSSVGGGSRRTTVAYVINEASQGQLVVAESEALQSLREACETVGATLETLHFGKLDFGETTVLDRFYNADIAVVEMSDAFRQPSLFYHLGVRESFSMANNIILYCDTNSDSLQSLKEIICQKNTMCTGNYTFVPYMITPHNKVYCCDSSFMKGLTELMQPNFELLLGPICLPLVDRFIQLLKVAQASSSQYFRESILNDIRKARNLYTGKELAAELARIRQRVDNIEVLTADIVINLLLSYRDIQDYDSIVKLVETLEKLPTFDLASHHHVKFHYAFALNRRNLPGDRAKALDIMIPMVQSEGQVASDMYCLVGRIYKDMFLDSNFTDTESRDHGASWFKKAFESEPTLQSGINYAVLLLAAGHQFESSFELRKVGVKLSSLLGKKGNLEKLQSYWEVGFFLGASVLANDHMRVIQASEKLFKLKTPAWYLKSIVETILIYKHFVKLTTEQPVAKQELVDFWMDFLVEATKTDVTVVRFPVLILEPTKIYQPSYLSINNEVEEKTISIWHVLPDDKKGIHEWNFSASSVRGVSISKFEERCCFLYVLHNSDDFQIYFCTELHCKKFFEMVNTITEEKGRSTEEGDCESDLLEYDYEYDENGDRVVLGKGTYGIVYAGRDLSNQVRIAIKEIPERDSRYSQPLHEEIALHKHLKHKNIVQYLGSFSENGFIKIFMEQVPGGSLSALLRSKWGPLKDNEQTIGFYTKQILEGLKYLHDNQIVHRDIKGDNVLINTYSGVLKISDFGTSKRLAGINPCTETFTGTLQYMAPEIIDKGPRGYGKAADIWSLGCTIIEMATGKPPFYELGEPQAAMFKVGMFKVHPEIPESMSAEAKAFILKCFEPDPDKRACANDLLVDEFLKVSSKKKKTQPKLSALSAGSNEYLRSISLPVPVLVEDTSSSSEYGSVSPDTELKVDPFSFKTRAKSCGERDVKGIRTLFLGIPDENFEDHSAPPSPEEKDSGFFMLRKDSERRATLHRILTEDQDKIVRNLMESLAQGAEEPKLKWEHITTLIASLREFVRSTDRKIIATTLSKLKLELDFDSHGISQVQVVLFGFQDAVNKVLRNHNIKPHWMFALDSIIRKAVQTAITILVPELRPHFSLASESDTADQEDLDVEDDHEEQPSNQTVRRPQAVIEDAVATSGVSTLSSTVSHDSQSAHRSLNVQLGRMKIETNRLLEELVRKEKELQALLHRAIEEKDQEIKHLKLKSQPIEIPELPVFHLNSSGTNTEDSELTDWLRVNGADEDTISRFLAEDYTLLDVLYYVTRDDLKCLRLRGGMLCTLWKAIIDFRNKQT
Particulars: at 10 µM.

Test [2] addresses Tyrosine-protein kinase ABL2 (Homo sapiens) (UniProt P42684). Conditions: at 10 µM.
The target in test [3] is T2, Aurora kinase A (Homo sapiens) (UniProt O14965).
T2 sequence (whole entry): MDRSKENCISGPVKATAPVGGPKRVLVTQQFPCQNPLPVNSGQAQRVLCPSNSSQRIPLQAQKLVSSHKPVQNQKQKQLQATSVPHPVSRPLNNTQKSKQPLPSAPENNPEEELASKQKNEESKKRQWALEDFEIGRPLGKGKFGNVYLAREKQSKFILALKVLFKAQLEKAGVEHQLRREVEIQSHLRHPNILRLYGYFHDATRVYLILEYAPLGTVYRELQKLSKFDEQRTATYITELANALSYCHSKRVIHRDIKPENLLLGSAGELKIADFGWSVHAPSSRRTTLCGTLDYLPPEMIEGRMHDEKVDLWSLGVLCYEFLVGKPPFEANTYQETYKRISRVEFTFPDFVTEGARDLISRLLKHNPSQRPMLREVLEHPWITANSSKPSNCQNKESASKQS
Particulars: at 1 µM.

The target of test [4] is T2, Aurora kinase A (Homo sapiens). Conditions: at 10 µM.
In test [5] the target is Aurora kinase B (Homo sapiens) (UniProt Q96GD4). Particulars: at 1 µM.
Test [6] has the same target. Conditions: at 10 µM.
The target in test [7] is T3, Aurora kinase C (Homo sapiens) (UniProt Q9UQB9).
T3 sequence (whole entry): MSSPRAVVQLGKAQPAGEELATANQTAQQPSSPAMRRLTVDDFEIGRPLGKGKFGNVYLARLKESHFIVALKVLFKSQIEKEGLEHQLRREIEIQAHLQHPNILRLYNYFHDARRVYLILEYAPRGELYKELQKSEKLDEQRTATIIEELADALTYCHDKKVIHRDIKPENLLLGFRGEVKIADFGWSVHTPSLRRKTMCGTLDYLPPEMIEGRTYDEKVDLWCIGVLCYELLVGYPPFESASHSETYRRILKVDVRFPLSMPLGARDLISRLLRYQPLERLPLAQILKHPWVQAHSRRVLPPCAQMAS
Conditions: at 1 µM.

In test [8] the target is T3, Aurora kinase C (Homo sapiens). Conditions: at 10 µM.
In test [9] the target is Tyrosine-protein kinase receptor UFO (Homo sapiens) (UniProt P30530). Particulars: at 1 µM.
Test [10] has the same target. Conditions: at 10 µM.
For test [11], the target named is Tyrosine-protein kinase BTK (Homo sapiens) (UniProt Q06187). Conditions: at 1 µM.
Test [12] shares this target. Particulars: at 10 µM.
The target of test [13] is Tyrosine-protein kinase Blk (Homo sapiens) (UniProt P51451). Particulars: at 10 µM.
The target of test [14] is Tyrosine-protein kinase ABL1 (Homo sapiens) (UniProt P00519). Particulars: at 1 µM.
For test [15] the target is unchanged. Particulars: at 10 µM.
The target in test [16] is Tyrosine-protein kinase ABL2 (Homo sapiens) (UniProt P42684). Particulars: at 1 µM.
The target in test [17] is Protein-tyrosine kinase 6 (Homo sapiens) (UniProt Q13882). Particulars: at 1 µM.
For test [18] the target is unchanged. Conditions: at 10 µM.
For test [19], the target named is Tyrosine-protein kinase Blk (Homo sapiens) (UniProt P51451). Conditions: at 1 µM.

Chain of Tyrosine-protein kinase BTK (Homo sapiens) (Q06187 whole entry): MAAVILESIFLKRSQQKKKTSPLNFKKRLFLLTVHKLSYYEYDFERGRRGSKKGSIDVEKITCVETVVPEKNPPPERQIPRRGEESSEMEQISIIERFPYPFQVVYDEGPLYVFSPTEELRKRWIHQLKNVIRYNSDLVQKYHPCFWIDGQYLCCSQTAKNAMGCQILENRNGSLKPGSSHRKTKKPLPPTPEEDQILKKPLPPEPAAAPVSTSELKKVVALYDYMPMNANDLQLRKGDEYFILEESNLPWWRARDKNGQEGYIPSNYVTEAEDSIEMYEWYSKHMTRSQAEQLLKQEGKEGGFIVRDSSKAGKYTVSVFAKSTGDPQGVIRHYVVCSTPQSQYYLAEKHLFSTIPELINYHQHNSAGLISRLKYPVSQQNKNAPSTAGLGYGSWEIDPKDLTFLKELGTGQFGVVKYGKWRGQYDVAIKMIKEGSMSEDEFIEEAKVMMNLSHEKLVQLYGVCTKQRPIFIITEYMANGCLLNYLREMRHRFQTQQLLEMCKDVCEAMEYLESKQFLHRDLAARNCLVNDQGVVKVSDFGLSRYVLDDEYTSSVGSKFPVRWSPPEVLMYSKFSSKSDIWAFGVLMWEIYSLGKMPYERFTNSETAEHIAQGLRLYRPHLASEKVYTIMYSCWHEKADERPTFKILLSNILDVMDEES
Chain of Tyrosine-protein kinase ABL2 (Homo sapiens) (P42684 whole entry): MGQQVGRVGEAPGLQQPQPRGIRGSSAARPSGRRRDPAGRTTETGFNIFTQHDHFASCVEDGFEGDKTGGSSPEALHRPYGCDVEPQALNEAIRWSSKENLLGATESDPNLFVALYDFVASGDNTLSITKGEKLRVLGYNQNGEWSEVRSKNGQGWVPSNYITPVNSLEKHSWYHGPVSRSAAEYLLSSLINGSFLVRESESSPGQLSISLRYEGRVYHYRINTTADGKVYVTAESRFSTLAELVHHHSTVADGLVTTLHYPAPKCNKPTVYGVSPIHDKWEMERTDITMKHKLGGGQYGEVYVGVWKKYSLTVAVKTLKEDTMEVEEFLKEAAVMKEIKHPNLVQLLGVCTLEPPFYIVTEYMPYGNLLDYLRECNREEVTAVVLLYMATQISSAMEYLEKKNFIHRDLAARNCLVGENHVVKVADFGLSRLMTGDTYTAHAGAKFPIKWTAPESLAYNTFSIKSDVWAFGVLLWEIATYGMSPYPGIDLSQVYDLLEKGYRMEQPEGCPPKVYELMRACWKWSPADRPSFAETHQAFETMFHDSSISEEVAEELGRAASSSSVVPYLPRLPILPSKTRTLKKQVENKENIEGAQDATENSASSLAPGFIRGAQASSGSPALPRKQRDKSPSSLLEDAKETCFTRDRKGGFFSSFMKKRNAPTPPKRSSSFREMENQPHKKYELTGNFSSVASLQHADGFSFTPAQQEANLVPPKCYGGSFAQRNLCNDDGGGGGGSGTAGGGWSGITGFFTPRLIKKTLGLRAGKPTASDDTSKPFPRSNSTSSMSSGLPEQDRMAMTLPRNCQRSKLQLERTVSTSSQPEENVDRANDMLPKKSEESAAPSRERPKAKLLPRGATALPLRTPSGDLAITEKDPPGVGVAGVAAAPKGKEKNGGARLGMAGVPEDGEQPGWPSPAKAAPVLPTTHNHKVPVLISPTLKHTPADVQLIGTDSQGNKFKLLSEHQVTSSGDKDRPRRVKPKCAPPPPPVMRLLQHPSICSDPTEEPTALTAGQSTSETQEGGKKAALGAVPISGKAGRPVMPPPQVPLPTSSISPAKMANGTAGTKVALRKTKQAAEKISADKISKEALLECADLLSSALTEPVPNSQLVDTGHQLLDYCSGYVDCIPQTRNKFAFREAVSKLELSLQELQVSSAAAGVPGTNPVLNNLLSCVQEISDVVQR
Chain of Aurora kinase B (Homo sapiens) (Q96GD4 whole entry): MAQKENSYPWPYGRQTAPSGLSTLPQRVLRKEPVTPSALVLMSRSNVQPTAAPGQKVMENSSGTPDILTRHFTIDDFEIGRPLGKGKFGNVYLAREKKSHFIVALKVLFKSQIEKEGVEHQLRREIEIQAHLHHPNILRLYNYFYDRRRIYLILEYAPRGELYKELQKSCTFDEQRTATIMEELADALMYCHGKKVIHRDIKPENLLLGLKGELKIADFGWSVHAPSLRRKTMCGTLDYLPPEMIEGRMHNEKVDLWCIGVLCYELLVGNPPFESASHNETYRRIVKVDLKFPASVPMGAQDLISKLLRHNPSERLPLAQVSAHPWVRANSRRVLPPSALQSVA
Chain of Protein-tyrosine kinase 6 (Homo sapiens) (Q13882 whole entry, looked up): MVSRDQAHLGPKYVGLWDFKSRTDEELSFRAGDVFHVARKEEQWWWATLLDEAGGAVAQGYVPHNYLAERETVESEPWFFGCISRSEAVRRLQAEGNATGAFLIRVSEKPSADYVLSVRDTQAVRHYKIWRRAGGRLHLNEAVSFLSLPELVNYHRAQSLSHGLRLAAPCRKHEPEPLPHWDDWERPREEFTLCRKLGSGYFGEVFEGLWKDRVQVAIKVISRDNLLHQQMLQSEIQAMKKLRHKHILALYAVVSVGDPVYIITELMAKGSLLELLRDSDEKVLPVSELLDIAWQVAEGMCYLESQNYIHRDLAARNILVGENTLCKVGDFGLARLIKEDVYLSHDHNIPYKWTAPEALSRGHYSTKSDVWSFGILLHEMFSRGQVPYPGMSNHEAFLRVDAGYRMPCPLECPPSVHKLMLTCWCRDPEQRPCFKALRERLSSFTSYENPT
Chain of Tyrosine-protein kinase Blk (Homo sapiens) (P51451 2-505 limits assumed): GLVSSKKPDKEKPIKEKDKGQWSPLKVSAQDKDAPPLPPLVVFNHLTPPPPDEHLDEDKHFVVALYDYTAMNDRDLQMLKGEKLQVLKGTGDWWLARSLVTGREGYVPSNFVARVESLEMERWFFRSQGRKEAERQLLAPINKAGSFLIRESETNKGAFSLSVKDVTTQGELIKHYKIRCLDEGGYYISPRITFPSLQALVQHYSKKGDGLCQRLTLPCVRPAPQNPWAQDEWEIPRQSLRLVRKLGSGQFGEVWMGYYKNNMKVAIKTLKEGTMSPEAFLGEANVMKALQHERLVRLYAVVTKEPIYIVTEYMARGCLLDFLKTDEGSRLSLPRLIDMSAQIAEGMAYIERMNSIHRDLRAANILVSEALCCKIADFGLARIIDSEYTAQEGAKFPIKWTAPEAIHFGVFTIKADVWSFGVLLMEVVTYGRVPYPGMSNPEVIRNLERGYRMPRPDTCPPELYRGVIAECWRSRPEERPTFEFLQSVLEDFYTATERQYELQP
Chain of Tyrosine-protein kinase receptor UFO (Homo sapiens) (P30530 whole entry): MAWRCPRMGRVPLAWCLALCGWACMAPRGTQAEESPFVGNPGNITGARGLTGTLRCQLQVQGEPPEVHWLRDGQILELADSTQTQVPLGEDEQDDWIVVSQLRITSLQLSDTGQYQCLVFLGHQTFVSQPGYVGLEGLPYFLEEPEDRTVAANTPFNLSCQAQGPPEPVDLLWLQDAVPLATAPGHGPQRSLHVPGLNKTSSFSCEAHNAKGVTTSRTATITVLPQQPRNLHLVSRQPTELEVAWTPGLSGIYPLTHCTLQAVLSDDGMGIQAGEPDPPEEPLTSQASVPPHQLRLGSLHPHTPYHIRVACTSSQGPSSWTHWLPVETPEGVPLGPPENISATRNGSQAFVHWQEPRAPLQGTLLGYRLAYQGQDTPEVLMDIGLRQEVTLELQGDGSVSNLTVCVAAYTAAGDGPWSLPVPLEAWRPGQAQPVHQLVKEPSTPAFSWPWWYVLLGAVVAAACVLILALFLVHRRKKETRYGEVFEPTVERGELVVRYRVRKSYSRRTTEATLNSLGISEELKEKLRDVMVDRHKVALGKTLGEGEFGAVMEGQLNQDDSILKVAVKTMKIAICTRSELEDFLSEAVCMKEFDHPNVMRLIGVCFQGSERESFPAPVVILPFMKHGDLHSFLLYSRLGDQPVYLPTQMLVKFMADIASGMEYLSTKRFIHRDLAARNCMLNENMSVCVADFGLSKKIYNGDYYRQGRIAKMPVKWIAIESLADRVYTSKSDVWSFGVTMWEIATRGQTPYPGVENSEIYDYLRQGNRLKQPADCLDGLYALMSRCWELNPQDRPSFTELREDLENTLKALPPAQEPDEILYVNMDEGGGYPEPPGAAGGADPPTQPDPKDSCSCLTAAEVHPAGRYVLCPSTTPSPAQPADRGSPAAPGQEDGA

On to `CC(C)(C)c1nc2c3ccc(F)cc3c3c(=O)[nH]ccc3c2[nH]1`, for which the residual activity was 35% in [1]; 100% in test [2]; 13% in test [3]; 25% in test [4]; 1% in test [5]; -1% in test [6]. For the same compound, the residual activity in [7] amounted to 11%; in test [8] it was 7%; in test [9], 40%; in test [10], 59%; in test [11], 71%; in test [12], 59%.
On to `N#Cc1c(NC(=O)c2cccc3ccccc23)sc2c1CCCC2`, for which the residual activity in [1] was found to be 80%; in [3], 92%; in test [5] it was 69%; in test [6], 69%; in test [7], 98%; in test [8] it was 97%. For the same compound, the residual activity is 96% in test [9], 79% in [10] and 97% in test [13].
As to `CN(C)S(=O)(=O)c1ccc2c(c1)/C(=C/c1cc3c([nH]1)CCCC3)C(=O)N2`, the residual activity in [14] is 77%; in [15], 72%; in test [16], 114%; in test [2], 75%; in test [3] it was 36%; in [4], 13%. The residual activity in test [5] is -1%; in test [6] it was 1%; in [7], 75%; in test [8], 52%; in [9] it was 51%; in [10], 36%. Also, the residual activity in test [17] was found to be 98%; in test [18] it was 94%; in [11] it was 91%; in test [12] it was 50%; in [19], 10%; in [13] it was 2%.
On to `O=C1NC(=O)C(c2cn(CCCn3ccnc3)c3ccccc23)=C1Nc1ccccc1`, for which the residual activity in [1] was 76%; in test [16] it was 111%; in test [2], 60%; in test [4], 72%; in test [8], 67%; in test [10], 66%. Besides, the residual activity in test [13] is 33%.
As to `Cc1cc(C)c(/C=C2\C(=O)Nc3ccccc32)[nH]1`, the residual activity in [5] stood at 6%; in [6], 0%; in test [9] it was 31%; in test [10], 21%; in [17], 103%; in test [18], 104%. Moreover, the results for the residual activity in test [19] and in [13] were 65% and 32%, respectively.
Regarding `CC(C)N(CCC(=O)c1ccc2ccccc2c1)Cc1ccccc1`, the residual activity in test [6] was determined as 83%; in test [7] it was 76%; in [8], 61%; in test [9], 69%; in test [10] it was 74%.
Consider `COc1ccc(COc2ccc(Cc3cnc(N)nc3N)cc2OC)cc1`, for which the residual activity in [15] came out at 117%; in [3], 108%; in test [4] it was 111%; in test [5] it was 110%; in test [6] it was 76%; in test [9] it was 80%. Further, the figures for the residual activity in [10] and in [13] were 74% and 98%, respectively.
As for `Oc1cccc(-c2nc(N3CCOCC3)c3oc4ncccc4c3n2)c1`, the residual activity in test [6] worked out at 92%; in test [10], 86%.
As to `CSc1nc(-c2ccc(F)cc2)c(-c2ccnc(NC(C)c3ccccc3)c2)[nH]1` (stereo not given), the residual activity in test [1] came out at 86%; in test [5], 46%; in test [6] it was 13%; in [9] it was 101%; in test [10], 85%; in test [18], 89%. The residual activity is 90% in test [11], 91% in test [12], 98% in test [19] and 63% in [13].
On to `O=C1Nc2ccccc2/C1=C\c1c(Cl)[nH]c2ccccc12`, for which the residual activity in [1] was 70%; in test [6] it was 59%; in test [10], 58%; in [18], 54%; in test [12] it was 80%.
Consider `N#C/C(=C\c1ccc(O)c(O)c1)C(=O)NCc1ccccc1`, for which the residual activity is 77% in test [10] and 104% in [19].
On to `COc1ccc2c(c1)c(C1=C(c3c[nH]c4ccccc34)C(=O)NC1=O)cn2CCCN(C)C`, for which the residual activity in test [14] is 107%; in test [15], 114%; in test [16], 113%; in test [2], 74%; in test [3], 100%; in [4], 97%. For the same compound, the residual activity in test [5] was 39%; in [6], 7%; in test [8], 59%; in [10] it was 40%; in test [17], 98%; in test [18], 82%. Besides, the residual activity was found to be 57% in test [19] and 7% in test [13].
